Source: ChEMBL document CHEMBL4513145, “CO-ADD screening of Biotechnology Research Centre (C.R.B.t) (Algeria) compounds”
“And” between values parts separate entries of the source, which are not always exact repeats. Equal entries are not always repeated. Measured potencies and affinities stand elsewhere.

What was measured:
Staphylococcus aureus = details: Concentration 32 ug.mL-1, ASSAY_TEST Inhibition of Bacterial Growth, detection method Absorption (OD600), MEDIA CAMHB, plate type 384well, NBS, CORNING #3640, time 18 hr
Escherichia coli = details: Concentration 32 ug.mL-1, ASSAY_TEST Inhibition of Bacterial Growth, detection method Absorption (OD600), MEDIA CAMHB, plate type 384well, NBS, CORNING #3640, time 18 hr

Structure (SMILES)	Inhibition (Staphylococcus aureus; 32 ug/mL)	Inhibition (Escherichia coli; 32 ug/mL)	Inhibition (Staphylococcus aureus) [%]	Inhibition (Escherichia coli) [%]
Cc1ccc(S(=O)(=O)N2CC(Cc3ccccc3)C(=O)N2S(=O)(=O)c2ccc(C)cc2)cc1 (stereo not given)	-1.12% and 2.54%	-8.26% and -4.89%		
Cc1ccc(S(=O)(=O)N2CC(C)C(=O)N2S(=O)(=O)c2ccc(C)cc2)cc1 (stereo not given)	12.43% and 4.65%	-5.27% and -6.97%		
O=C1ON(C(=O)OCc2ccccc2)CC1Cc1ccccc1 (stereo not given)	5.51% and 8.05%	-4.21% and -4.06%		
CC1C(O)N(C(=O)OC(C)(C)C)N(S(=O)(=O)c2ccc([N+](=O)[O-])cc2)C1C (stereo not given)			14.48	-1.81
CC1CN(S(=O)(=O)c2ccc([N+](=O)[O-])cc2)N(C(=O)OC(C)(C)C)C1=O (stereo not given)	12.53% and 22.23% and 12.31%	-2.77% and -4.85% and -5.54%		
